The list is not random: actives were taken first. Their share in the collection is about 12%.
PI5P4K alpha inh: blocks human PI5P4K alpha kinase activity | PI5P4Kalpha enzyme, ADP-Glo luminescence, 60 min; hits give low values | max response, % | 1.2% of 330,000 active; active means max response of -50% or lower; inconclusive means between -30% and -50%; inactive means -30% or higher; further: value at the top dose of about 77 µM; on the % scale 0 is the no-effect control and ±100 the full control effect
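Enzyme plus substrate dispensed, test compounds pinned in, then ATP (5 microM final) added. After 60 min at RT, ADP-Glo reagent 1 for 45 min and reagent 2 for 30 min preceded luminescence imaging.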
G9a inh: blocks human histone lysine methyltransferase G9a; Potency, µM (top dose mostly 102 µM), for the others: at the top dose activity, negative = inhibition, most hits filed as inhibitors; Q96KQ7; 8.8% of 350,000 active; G9a H3K9 monomethylation, AlphaScreen, 2 h; further: potency means the concentration at half of the fitted maximal effect; on the % scale 0 is the no-effect control and ±100 the full control effect; nearly all actives have a fitted effect of over 75% in size
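G9a (20 nM) was preincubated 15 min with compound, then reacted 2 h at room temperature with 500 nM biotin-H3K9 peptide and 20 µM SAM. Monomethyl-H3K9 detected by AlphaScreen using anti-H3K9me1 antibody.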
BAZ2B inh: blocks human BAZ2B. Q9UIF8. AlphaScreen BAZ2B-H3K14Ac peptide displacement. Potency, µM (highest dose often 114 µM), for inactives: top-dose activity change, negative = inhibition, usual class: inhibitors. 4.4% of 360,000 active. AID 504333; further: potency means the concentration at half of the fitted maximal effect; on the % scale 0 is the no-effect control and ±100 the full control effect; nearly all actives have a fitted effect of over 60% in size
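BAZ2B 50 nM plus b-H3(5-23)K14Ac 50 nM, PBS pH 7.4/0.01% Tween-20, 30 min RT; compound added (max 110 uM), 30 min RT; streptavidin donor/Ni-chelate acceptor beads 10 ug/mL final, 20 min dark; AlphaScreen read.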
PLK1 PBD inh: blocks phosphopeptide binding to human PLK1 polo-box domain; P53350; Plk1 PBD binding of FITC phosphopeptide, fluorescence polarization; Potency, µM, inactives show max response, negative = inhibition, hits mostly inhibitors; 2.8% of 360,000 active; AID 720504; further: potency means the concentration at half of the fitted maximal effect; series mostly up to about 57 µM; on the % scale 0 is the no-effect control and ±100 the full control effect; nearly all actives have a fitted effect of over 65% in size
Target sequence (P53350 whole entry, looked up, the tested form may be a part): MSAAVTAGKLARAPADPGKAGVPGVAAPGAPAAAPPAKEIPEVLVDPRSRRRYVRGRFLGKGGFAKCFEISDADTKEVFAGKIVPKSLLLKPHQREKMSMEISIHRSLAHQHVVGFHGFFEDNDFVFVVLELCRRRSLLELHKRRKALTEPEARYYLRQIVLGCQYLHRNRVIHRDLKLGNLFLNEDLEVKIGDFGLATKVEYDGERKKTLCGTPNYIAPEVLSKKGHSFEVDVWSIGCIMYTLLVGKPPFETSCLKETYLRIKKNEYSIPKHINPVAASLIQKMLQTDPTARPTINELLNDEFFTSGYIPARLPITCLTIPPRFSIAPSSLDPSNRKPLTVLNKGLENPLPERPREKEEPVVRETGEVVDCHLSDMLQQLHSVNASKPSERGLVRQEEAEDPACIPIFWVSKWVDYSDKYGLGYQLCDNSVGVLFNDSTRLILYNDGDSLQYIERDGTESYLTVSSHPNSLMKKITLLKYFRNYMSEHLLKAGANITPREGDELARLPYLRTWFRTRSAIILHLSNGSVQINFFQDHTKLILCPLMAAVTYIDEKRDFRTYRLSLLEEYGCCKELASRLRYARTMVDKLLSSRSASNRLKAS
HP1b binding inh: blocks HP1-beta chromodomain binding to methylated histone tails | P83916 | AlphaScreen HP1-beta / biotin-H3K9me3 peptide binding | Potency, µM (series often up to 114 µM), without a hit: top-dose activity change, negative = inhibition, hits mostly inhibitors | 0.56% of 390,000 active; further: potency means the concentration at half of the fitted maximal effect; nearly all actives have a fitted effect of over 70% in size
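HP1-beta protein (50 nM final) preincubated 30 min at room temperature with biotinylated H3(1-18)K9me3 peptide (50 nM) in PBS pH 7.4, 0.01% Tween-20, then compound added for 30 min. AlphaScreen streptavidin donor/nickel chelate acceptor beads (10 ug/mL final), 30 min dark, luminescence read.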
JMJD2A Tudor: JMJD2A Tudor domain (human) inhibition. O75164. AlphaScreen JMJD2A-Tudor / H3K4me3 peptide binding. Potency, µM (top dose mostly 114 µM), for the others: top-dose activity change, negative = inhibition, usual class: inhibitors. 4.4% of 390,000 active. AID 504339; further: potency means the concentration at half of the fitted maximal effect; on the % scale 0 is the no-effect control and ±100 the full control effect; nearly all actives have a fitted effect of over 50% in size
Active calls of the source: *; ? = inconclusive; nt = no result shown; ! = not active in a repeat; [ ] = remark or other dose. Unless noted, the call rests on the fitted dose curve; in most records, active means well fitted curve in the direction sought with a large enough effect; inconclusive means small, poorly fitted or top-dose-only effect, or another doubt; inactive means no such curve, though single readings can be large; an effect the other way counts as inactive or inconclusive.

SMILES | PI5P4K alpha inh | G9a inh | BAZ2B inh | PLK1 PBD inh | HP1b binding inh | JMJD2A Tudor
COc1ccccc1CN1CCN(C(=O)COc2ccccc2)CC1 | 3 | ? | ? | -1% | ? | 3.2µM*
Cc1ccc(-n2c(O)c(/C=C/C=Nc3ccccc3)c(=O)[nH]c2=O)cc1 | -2 | ? | -4% | 5% | 35% | -28%
O=c1[nH]c(=O)n(Cc2ccco2)c(O)c1/C=N/N1CCCCC1 | -25 | 20µM* | -34% | -26% | 2% | -21%
CCOC(=O)c1cc2c(cn1)[C@@H](CCO)NC2 | -8 | nt | nt | -3% | 13% | 45µM*
S=C(S)N1CCCC1 | -1 | 0.71µM* | 12% | ? | 11% | -13%
Cc1cc(-c2cc(C)c(N)c(C)c2)cc(C)c1N | 0 | nt | nt | 0% | ? | 50µM*
C=CCN1C(=O)NC(=O)/C(=C/c2cc3c4c(c2)CCCN4CCC3)C1=O | ? | ? | 50µM* | ? | 20µM* | ?
O=[N+]([O-])c1ccc(O[C@@H]2O[C@H](CO)[C@@H](O)[C@H](O)[C@H]2F)c([N+](=O)[O-])c1 | nt | 24µM*! | nt | nt | nt | nt
O=C(N/N=C/c1c(O)n(CCc2ccccc2)c(=O)[nH]c1=O)c1ccccc1O | -75* | 71µM* | -38% | 4% | 33% | ?
Cc1ccc(C(=O)COC(=O)c2cccc(NC(=O)c3ccc(Br)cc3)c2)cc1 | nt | ? | 1% | nt | 31% | -13%
Cc1cc(C)cc(OCC(=O)Nc2ccc(Cl)cc2C(=O)c2ccccc2)c1 | nt | 4%[59 µM] | -7% | nt | 25% | -9%
COc1ccc(NC(=S)NC(NC(=O)CF)C(Cl)(Cl)Cl)c([N+](=O)[O-])c1 (centres undefined) | -2 | 10µM* | ? | -8% | 15% | 3%
COc1cccc(CNCCc2ccc(F)cc2)c1 | 5 | -19% | 40µM* | -3% | 4% | ?
C=CCn1c(O)c(/C=N/NC(=O)CCCC)c(=O)[nH]c1=S | -5 | 102%[59 µM] | ? | -10% | 18% | 79µM*
CCOc1ccc(CN(CCc2ccc3c(c2)OCO3)Cc2cc(OC)ccc2O)cc1 | nt | 3.2µM* | ? | nt | ? | 22µM*
O=C1NC(=O)C(=Cc2ccccc2OCCOc2ccc([N+](=O)[O-])cc2)C(=O)N1 | ? | 16µM* | ? | 6µM* | 26% | 89µM*
CCCCCCCSc1cc(OC)c(CCNC)cc1OC | 18 | 22µM* | 20µM* | 2% | ? | 45µM*
Cc1cccc(-n2c(/C=C\c3cccc(Br)c3)nc3ccccc3c2=O)c1 | nt | 10%[59 µM] | -2% | nt | 51% | -8%
CCCC1(CCO)C(=O)NC(=S)NC1=O | 8 | nt | nt | 0% | 22% | 20µM*
CN(C)c1ccc(CN2CC=C(c3ccc(F)cc3)CC2)cc1 | nt | ? | 50µM* | 0% | -38% | 50µM*
C[n+]1cc(P(=S)(c2ccccc2)c2ccccc2)n2ccccc21 | nt | nt | nt | nt | nt | 11%
COC(=O)[C@@]1(OC)C[C@@H]2O[C@@]1(C)n1c3ccccc3c3c4c(c5c6ccccc6n2c5c31)C(=O)N(C)C4 | nt | -4%[12.7 µM] | nt | nt | nt | nt
CC[C@H]1C(=O)OC[C@H]1Cc1cncn1C | nt | 5%[21.5 µM] | nt | nt | nt | nt
COc1ccc(CCNC(=O)c2ccc3c(c2)N=C(C)c2cc(C)ccc2S3)cc1OC | nt | -50%[59 µM] | -31% | nt | -4% | ?
CC1=NN(c2ccccc2)C(=O)C1=C(C)C | 1 | ? | ? | -13% | 50% | -19%
SMILES | PI5P4K alpha inh | G9a inh | BAZ2B inh | PLK1 PBD inh | HP1b binding inh | JMJD2A Tudor
CCOc1ccc2nc(N=Nc3c(O)[nH]c(=O)[nH]c3=O)sc2c1 | -86* | nt | 45µM* | -25% | -6% | -11%[11.4 µM]
O=C(NCCc1ccc(Cl)cc1)c1ccc(CNc2c(N3CCOCC3)c(=O)c2=O)cc1 | -8 | -2% | -1% | -3% | 53% | -7%
CC(C)N(Cc1ccccc1)C(=O)CCS(=O)(=O)c1ccc2c(c1)oc(=O)n2C | 3 | 71µM* | -19% | 17µM* | 51% | -4%
CC(C)COc1ccc(Cc2c(O)[nH]c(=S)[nH]c2=O)cc1 | -52* | 22%[0.501 µM] | 3% | 27µM* | ? | -18%
O=C(Nc1ccccc1C(F)(F)F)c1cccn(Cc2ccccc2)c1=O | nt | 7%[59 µM] | 2% | nt | 42% | 1%
COc1ccc(C(=O)N2CCC3(CC2)OCCO3)cc1 | 1 | nt | 12% | -4% | 26% | -1%
ClC(Cl)(Cl)Cl | nt | 31%[59 µM] | nt | nt | nt | nt
CN(Cc1ccc(OC(F)F)cc1)C(=O)c1ccccc1Sc1ccccc1C#N | -2 | nt | nt | 0% | 47% | 7%
CN1CCN(c2ccc([N+](=O)[O-])c(NCc3ccco3)c2)CC1 | 7 | ? | ? | -2% | -18% | ?
Cc1cc(OCC(=O)N2CCN(CCc3ccccn3)CC2)cc(C)c1Cl | nt | -23%[59 µM] | -37% | nt | 46% | -10%
COc1ccc2c3c1O[C@H]1[C@@H](O)C=C[C@H]4C(C2)NCCC341 (some centres undefined) | nt | 13%[59 µM] | nt | nt | nt | nt
CN1CN(c2cccc([N+](=O)[O-])c2)CN=C1N[N+](=O)[O-] | 0 | -33% | -3% | -12% | 48% | -10%
CCOC(=O)[C@]12Cc3cc(C)ccc3[C@H]1N(Cc1ccccc1)C(=O)c1cc(F)c(F)cc12 | 8 | nt | nt | 11µM* | nt | nt
Nc1nc(N)nc(NC2CC2)n1 | nt | 5%[12.7 µM] | nt | nt | nt | nt
Cc1cc(C)cc(N2C(=O)NC(=O)/C(=C\c3cccn3-c3ccccc3)C2=O)c1 | 0 | ? | -19% | 2.1µM* | 18% | -15%
O=[N+]([O-])c1c2ccccc2cc2ccccc12 | 4 | 2%[0.501 µM] | 52% | -20% | -3% | ?
O=C(Nc1cccc(C(F)(F)F)c1)Oc1ccccc1N1CCOCC1 | 12 | 9% | -2% | ? | 3% | -7%

Compound activity: PubChem BioAssay, National Center for Advancing Translational Sciences (NCATS)
